High-throughput results from PubChem.
Only some compounds are listed: those with a hit (about 1% of all), similar ones and a draw of the others.
gsp antagonist: antagonizes gsp, the McCune-Albright syndrome mutation; gsp-mutant cells, cAMP HTRF, 30 min; Potency, µM (titrated, usually from 76.9 µM), for the others: at the top dose activity change, negative = inhibition, hits mostly inhibitors; 0.4% of 340,000 active; calls by dose curve; cell line not stated here;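 also: intracellular cAMP measured with PDE inhibitor Ro 20-1724 present during compound exposure; potency is read from the fitted curve at half-maximal effect; % is scaled to controls: 0 for no effect and ±100 for the full control effect; nearly all actives have a fitted effect of over 65% in size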
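HTRF cAMP measurement after 30 min RT detection following 30 min, 37C compound treatment alongside […] (added as 300 uM solution) in G418-selected cells seeded at 2000/well and grown 16–24 h.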
RXFP1 antagonist: blocks the human relaxin receptor RXFP1 | AID 1259400 | 0.59% of 350,000 active | Q9HBX9 | HEK293-RXFP1, relaxin-stimulated cAMP HTRF, 30 min; active compounds read low | activity change, negative = inhibition, % at 57.5 µM;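 active = activity change of -60% or lower, but not beyond a set lower limit; inconclusive = change between -60% and -40%, or beyond the set limit; inactive = change above -40%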; also: % is scaled to controls: 0 for no effect and ±100 for the full control effect
Target sequence (Q9HBX9 whole entry, looked up): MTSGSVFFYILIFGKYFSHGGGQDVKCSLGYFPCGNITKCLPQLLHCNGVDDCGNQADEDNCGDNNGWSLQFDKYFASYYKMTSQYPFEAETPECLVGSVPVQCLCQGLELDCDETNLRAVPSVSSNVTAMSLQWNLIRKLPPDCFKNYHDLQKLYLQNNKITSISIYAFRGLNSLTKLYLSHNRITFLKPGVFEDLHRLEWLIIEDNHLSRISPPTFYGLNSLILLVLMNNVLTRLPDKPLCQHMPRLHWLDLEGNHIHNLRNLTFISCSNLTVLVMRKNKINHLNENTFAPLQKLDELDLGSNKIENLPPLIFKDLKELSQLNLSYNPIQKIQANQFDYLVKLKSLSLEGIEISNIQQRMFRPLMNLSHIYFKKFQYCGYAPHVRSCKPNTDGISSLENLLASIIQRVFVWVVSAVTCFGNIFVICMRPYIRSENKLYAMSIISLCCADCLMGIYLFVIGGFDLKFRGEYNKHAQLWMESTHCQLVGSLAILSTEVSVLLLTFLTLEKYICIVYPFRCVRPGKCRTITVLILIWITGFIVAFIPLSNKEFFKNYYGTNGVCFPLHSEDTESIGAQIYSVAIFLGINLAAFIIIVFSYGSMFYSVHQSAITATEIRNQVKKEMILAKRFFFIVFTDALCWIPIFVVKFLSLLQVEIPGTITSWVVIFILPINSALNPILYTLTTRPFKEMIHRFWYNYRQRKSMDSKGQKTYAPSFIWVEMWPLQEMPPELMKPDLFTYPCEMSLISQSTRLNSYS
RXFP1 ag: RXFP1 (human) receptor agonism; Q9HBX9; HEK293T-RXFP1 cAMP TR-FRET, 30 min; response scale: percent of porcine relaxin response, buffer zero; Potency, µM (series often up to 57.5 µM), for inactives: top-dose activation, usual class: activators; 0.3% of 370,000 active; AID 2676; also: potency is read from the fitted curve at half-maximal effect; % is scaled to controls: 0 for no effect and ±100 for the full control effect; nearly all actives have a fitted effect of over 60% in size
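Agonist response is measured as cAMP accumulation in an RXFP1-transfected HEK293T line under PDE4 inhibition. Values are scaled between buffer-only and 29 nM porcine relaxin, and EC50s come from standard Hill equation fits.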
PTHR1 agonist: activates the human parathyroid hormone receptor PTHR1; Q03431; HEK293 GP2 PTHR1 cells, GloSensor cAMP luminescence, 1 h; Potency, µM (titrated, usually from 115 µM), inactives show at the highest dose activation, most hits filed as activators; 0.075% of 410,000 active; AID 743266; also: potency is read from the fitted curve at half-maximal effect; nearly all actives have a fitted effect of over 55% in size
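HEK-293-derived GP2 cells expressing PTHR1 and a GloSensor cAMP reporter, 3,000/well, plated overnight, given luciferin plus IBMX (each 0.5 mM as added) for 1 h at 37 °C, then compound for 1 h at 37 °C. Luminescence was read after 15 min at room temperature.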
gsp ag: gsp mutant agonism; gsp mutant cells, cAMP HTRF, 30 min; Potency, µM (highest dose often 76.9 µM), inactives show at the top dose activation (cAMP increase), hits mostly activators; 0.13% of 340,000 active; AID 624287; active = well fitted activation curve with a large enough effect; inconclusive = small, poorly fitted or top-dose-only effect, or another doubt; inactive = no such curve, though single readings can be large or run the other way; cell line not stated here;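 also: phosphodiesterase inhibitor Ro 20-1724 added with compounds to block cAMP breakdown; potency is read from the fitted curve at half-maximal effect; nearly all actives have a fitted effect of over 60% in size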
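Cells stably selected in G418 were plated at 2000/well, grown 16-24 hr, then given compounds in DMSO with the PDE inhibitor […] (300 uM solution added) for 30 min at 37C; cAMP was read by HTRF.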
* marks the source's active call; other numbers are inactive results; i = inactive; ? = inconclusive; / = no result given; [ ] = remark or other dose. Unless noted, calls follow the shape of the dose curve; as a rule, active = well fitted curve in the direction sought with a large enough effect; inconclusive = small, poorly fitted or top-dose-only effect, or another doubt; inactive = no such curve, though single readings can be large; an effect the other way counts as inactive or inconclusive.

SMILES	gsp antagonist	RXFP1 antagonist	RXFP1 ag	PTHR1 agonist	gsp ag
O=[N+]([O-])c1ccc(Cl)c2c1C1C=CCC1C(c1ccccn1)N2 (centres undefined)	-12%	-118*	-2%	-20%	-4%[15.4 µM]
CCNC(=S)N1CCN(c2nc(-c3cccc(OC)c3)cs2)CC1	32µM*	-1	0%	-95%	20%
Oc1ccc(O)c(Cc2nc3ccccc3s2)c1	3%	-77*	-3%	-52%	-23%
COc1ccc(-c2cc3nc4n(c(=O)c3s2)CCC4)cc1	5%	22	4%	-12%[57.5 µM]	16µM*
CCCCN1C(=O)c2ccc(C(=O)Nc3ccc(C)c(S(=O)(=O)N(C)C)c3)cc2C1=O	28µM*	-13	1%	-38%	-11%
O=C(CCCn1c(=O)[nH]c2ccccc2c1=O)NCc1ccccc1Cl	/	1	-1%	-24%	/
COc1ccc2c(CNCCc3ccccc3)c(C(=O)O)n(Cc3cccc(F)c3)c2c1	/	-18	0%	-48%	/
O=C(Cc1ccccc1)NNC(=O)c1ccccc1C(=O)O	11µM*	7	1%	-8%	?
O=[N+]([O-])c1ccc(S(=O)(=O)Nc2ccc(-c3ccc(N4CCCC4)nn3)cc2)cc1	20µM*	-24	-1%	i	4%
COc1ccc(-n2c(CCC(=O)O)ccc2-c2ccc(F)cc2)c(OC)c1	35µM*	5	1%	-3%	-40%
CCOC(=O)C1CCN(C(=O)CN2C(=O)CSc3ccc(S(=O)(=O)N4CCOCC4)cc32)CC1	5%	11	21%	i	3.5µM*
Cc1ccc(OCC(=O)N(Cc2ccco2)Cc2ccco2)cc1	/	-22	3%	-4%	/
CCS(=O)(=O)Nc1ccc(C2=NN(C(=O)c3ccco3)C(c3ccco3)C2)cc1 (centres undefined)	?	-24	0%	-34%	-54%
Cc1ccc(C(=O)NCC(=O)OCC(=O)c2ccc(Br)s2)cc1	11%	0	?	-4%	14µM*
O=C(COc1ccc(Cl)cc1)Nc1ncc([N+](=O)[O-])s1	35µM*	-33	0%	-34%	3%[15.4 µM]
Cc1nnc2sc(SCC(=O)N3CCCCC3)nn2c1=O	9%	1	29%	-2%	28µM*
O=C(N/N=C/c1ccc(-c2cccc([N+](=O)[O-])c2)o1)c1ccc([N+](=O)[O-])cc1	/	-38	2%	i	6%[15.4 µM]
COCC(C)N1C(=O)Cc2c1nc(N)c1c(N)nc(N3CCN(c4ccccc4F)CC3)c(C#N)c21 (centres undefined)	-14%	-60*	19%	-19%	?
Cc1ccc(Cl)cc1N1CCN(C(=O)C2CCN(S(=O)(=O)c3c(C)nn(C)c3C)CC2)CC1	40µM*	-15	2%	18%	-5%[15.4 µM]
CCN(CCCNC(=O)c1ccc(Sc2ccc(Cl)cc2)c(NC(C)=O)c1)c1cccc(C)c1	/	-29	0%	-11%	/
COc1ccc(C2CC(=O)NC(NC(=O)c3ccc(Br)cc3)=N2)c(OC)c1OC (centres undefined)	/	7	5%	-44%	/
CCNC(=S)N1CCN(c2nc(CC)nc3sc4c(c23)CCCC4)CC1	25µM*	-6	2%	-26%	-2%[15.4 µM]
CC(C)OCCCn1c(SCC(=O)Nc2ccccc2C(F)(F)F)nc2nccnc2c1=O	11%	45	?	i	40µM*
CCOC(=O)c1sc2nc(C)n(N)c(=O)c2c1C	0%	-2	8%	-3%	-5%
CCC(=O)OCCNc1cc(Sc2nc3ccccc3s2)c2nonc2c1[N+](=O)[O-]	7%	-19	7%	-66%[57.5 µM]	25%
SMILES	gsp antagonist	RXFP1 antagonist	RXFP1 ag	PTHR1 agonist	gsp ag
CC(C)N1C(=O)C(O)(c2c[nH]c3ccccc23)c2ccccc21 (centres undefined)	/	/	-1%	-40%	/
Clc1ccccc1CNCCCSc1nnnn1-c1ccccc1	/	0	1%	i	/
Cn1nc(C(F)(F)F)c(-c2ccc(Br)cc2)c1NC(=O)Nc1ccc(F)cc1F	-20%	-61*	5%	-33%	7%[15.4 µM]
Cn1cc(S(=O)(=O)N2CCCC2)cc1C(=O)NCc1ccccc1Cl	-5%	-73*	5%	-45%	-58%
COc1ccc(S(=O)(=O)N2CCOCC2)cc1NC(=O)CSc1nnc(C2CC2)n1C	-2%	4	/	-17%	2%
COc1ccc(CCNC(=O)CCSCc2ccccc2Cl)cc1OC	/	-21	5%	-46%	/
